These results are taken from PubChem BioAssay (Tox21).

A number with no mark means an inactive call. Inconclusive results are not listed. Calls of active or inactive are those of the source. Unless noted, calls come from the whole dose curve.

Assay [1] is described as follows: Nuclear factor erythroid 2-related factor 2/antioxidant responsive element (Nrf2/ARE) small molecule agonists: qHTS cell viability counter screen in human keratinocytes (AID 1919968; active = well fitted curve in the direction sought with a large enough effect in the repeat runs; an effect the other way counts as inactive or inconclusive; note: nearly all actives have a fitted effect of over 55% in size; note: potency is the fitted concentration of half-maximal effect). In a few lines: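 KeratinoSens cells (HaCaT keratinocytes stably carrying an ARE-luciferase reporter) were seeded at 1,500 cells/well and rested 5 h at 37 C/5% CO2. They were then exposed to compounds in DMSO for 23 h. Viability was read by CellTiter-Fluor fluorescence after 1 h.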
(Quantitative high-throughput screening tests each substance at several concentrations.)

The target of assay [2] is Gonadotropin-releasing hormone receptor (Homo sapiens) (UniProt P30968). The experiment in a line: Human gonadotropin-releasing hormone receptor (GnRHR) small molecule agonists, calcium flux assay in GnRHR-HEK293 cells (AID 1920063). Note: nearly all actives have a fitted effect of over 35% in size. In outline: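 HEK293 cells stably expressing human GnRHR were plated 18 h at 37 °C, loaded with calcium dye 1 h at 37 °C, then given compound in agonist mode; fluorescence (Ex/Em 480/540) read kinetically for 3 min at 1 s intervals.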
Chain of Gonadotropin-releasing hormone receptor (Homo sapiens) (P30968 whole entry, looked up): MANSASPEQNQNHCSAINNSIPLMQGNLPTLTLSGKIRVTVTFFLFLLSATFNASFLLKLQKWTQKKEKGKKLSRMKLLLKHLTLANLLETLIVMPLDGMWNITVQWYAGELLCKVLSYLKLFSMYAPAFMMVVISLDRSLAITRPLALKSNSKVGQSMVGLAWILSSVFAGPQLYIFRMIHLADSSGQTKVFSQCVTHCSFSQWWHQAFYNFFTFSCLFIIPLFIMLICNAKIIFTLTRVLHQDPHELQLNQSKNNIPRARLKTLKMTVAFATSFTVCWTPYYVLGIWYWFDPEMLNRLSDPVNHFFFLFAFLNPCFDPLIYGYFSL
(Calcium flux is commonly read through the fluorescence of an indicator in the cells.)

Assay [3] addresses KiSS-1 receptor (Homo sapiens) (UniProt Q969F8). The experiment in a line: Human kisspeptin (KISS1R) small molecule agonists, calcium flux assay in KISS1R-HEK293 cells (AID 1920064; active = well fitted curve in the direction sought with a large enough effect in the repeat runs; an effect the other way counts as inactive or inconclusive). In outline:
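HEK293 cells stably expressing human KISS1R were plated 18 h at 37 °C, loaded with calcium dye for 1 h at 37 °C, then given compound by pin tool. Fluorescence (Ex/Em 480/540) was read kinetically for 3 min.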

Assay [4] can be described thus: G protein-coupled receptor (GPCR) small molecule agonists, calcium flux assay: HEK293 wild type cell line counter screen (AID 1920065). In outline:
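Cells were plated and cultured 18 h at 37 C/5% CO2, then loaded with calcium dye for 1 h at 37 C. Compounds in DMSO were pin-transferred in agonist mode, and fluorescence (Ex/Em 480/540) was read kinetically for 3 min at 1 s intervals.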

Assay [5] in a line: p53 small molecule agonists, cell-based qHTS assay with human liver microsomes (AID 1963577).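 Note: p53 response element beta-lactamase reporter cells with liver microsomes plus NADPH.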 In a few lines:
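Steps: plate p53RE-bla cells, incubate 5 h at 37 C; add compound in DMSO; add microsomes (0.5 mg/mL final) and NADPH (0.5 mg/mL final); incubate 16 h at 37 C; add LiveBLAzer, 2 h RT; read fluorescence.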

Assay [6] can be described thus: p53 small molecule agonists, cell-based qHTS assay with human liver microsomes: qHTS cell viability counter screen (AID 1963579). Note: nearly all actives have a fitted effect of over 45% in size. In outline: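 After the 460/530 nm beta-lactamase read, CellTiter-Glo was added to the same wells and luminescence measured after 30 min at room temperature, giving viability of p53RE-bla cells treated 16 h with compounds plus microsomes and NADPH.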

Assay [7] is described as follows: p53 small molecule agonists, cell-based qHTS assay with rat liver microsomes: qHTS cell viability counter screen (AID 1963580). Note: nearly all actives have a fitted effect of over 45% in size. Note: potency is the fitted concentration of half-maximal effect. In outline:
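In HCT-116 cells carrying a p53 response element-bla reporter, compounds were metabolically activated in situ by rat liver microsomes with NADPH over 16 h. Cell ATP content then served as the cytotoxicity measure.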

A short description of assay [8]: p53 small molecule agonists, cell-based qHTS assay: qHTS cell viability counter screen (AID 1963581). Note: nearly all actives have a fitted effect of over 45% in size. In a few lines: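 p53RE-bla HCT-116 cells were exposed to compounds for 16 h at 37 C; after the beta-lactamase FRET read in the same wells, CellTiter-Glo was added and luminescence (intracellular ATP) read after 30 min at room temperature.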
Assay [9] is described as follows: p53 small molecule agonists, cell-based qHTS assay (AID 1963582; active = well fitted activation curve with a large enough effect in the signal ratio in the repeat runs, not every such curve was filed as active; the % refers to the signal ratio). In a few lines:
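p53RE-bla beta-lactamase reporter cells rested 5 h at 37 C/5% CO2, then received compounds in DMSO by pin transfer and were incubated 16 h at 37 C. LiveBLAzer B/G FRET substrate was loaded for 2 h at room temperature before fluorescence reading.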

Assay [10] deals with 5-hydroxytryptamine receptor 2A (Homo sapiens) (UniProt P28223). Put plainly: 5-hydroxytryptamine receptor 2A (HTR2A) small molecule antagonists, cell-based qHTS assay (AID 1963586). Note: nearly all actives have a fitted effect of over 45% in size. In a few lines: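 Antagonist-mode intracellular calcium assay: DOI (4 nM) added after 5 min compound pre-incubation at room temperature to dye-loaded HTR2A-CHO cells. Fluorescence followed for 3 min, sampled every second.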
Chain of 5-hydroxytryptamine receptor 2A (Homo sapiens) (P28223 whole entry, looked up): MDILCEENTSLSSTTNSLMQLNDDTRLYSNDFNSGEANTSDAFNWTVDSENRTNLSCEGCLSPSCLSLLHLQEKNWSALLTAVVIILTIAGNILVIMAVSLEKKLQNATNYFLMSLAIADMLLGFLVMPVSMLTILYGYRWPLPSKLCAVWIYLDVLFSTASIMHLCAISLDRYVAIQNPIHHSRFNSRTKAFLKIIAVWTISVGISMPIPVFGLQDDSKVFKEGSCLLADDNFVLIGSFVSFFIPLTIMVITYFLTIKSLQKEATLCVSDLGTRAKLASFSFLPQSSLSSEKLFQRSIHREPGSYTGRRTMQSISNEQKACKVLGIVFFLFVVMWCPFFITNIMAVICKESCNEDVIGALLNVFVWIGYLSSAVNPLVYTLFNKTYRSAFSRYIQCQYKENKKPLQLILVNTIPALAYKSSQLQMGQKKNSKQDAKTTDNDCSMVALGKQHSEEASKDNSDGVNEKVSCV

Assay [11] shares this target. The experiment in a line: 5-hydroxytryptamine receptor 2A (HTR2A) small molecule agonists, cell-based qHTS assay (AID 1963587). Note: nearly all actives have a fitted effect of over 30% in size. In outline: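 HTR2A-CHO cells, plated 18 h at 37 C/5% CO2, dye-loaded 1 h at 37 C; compounds in DMSO added by pin tool (agonist mode). Intracellular calcium flux read as kinetic fluorescence on FDSS over 2 min at 1 s intervals.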
The target in assay [12] is Muscarinic acetylcholine receptor M1 (Homo sapiens) (UniProt P11229). Put plainly: Cholinergic receptor muscarinic 1 (CHRM1) small molecule agonists, cell-based qHTS assay (AID 1963589). Note: nearly all actives have a fitted effect of over 35% in size. In outline: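 CHO cells stably expressing human CHRM1, seeded 18 h at 37 C/5% CO2, dye-loaded 1 h at 37 C, then given compound in agonist mode; intracellular calcium fluorescence read kinetically at 1 s intervals. Fifteen concentrations, three independent runs.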
Chain of Muscarinic acetylcholine receptor M1 (Homo sapiens) (P11229 whole entry, looked up): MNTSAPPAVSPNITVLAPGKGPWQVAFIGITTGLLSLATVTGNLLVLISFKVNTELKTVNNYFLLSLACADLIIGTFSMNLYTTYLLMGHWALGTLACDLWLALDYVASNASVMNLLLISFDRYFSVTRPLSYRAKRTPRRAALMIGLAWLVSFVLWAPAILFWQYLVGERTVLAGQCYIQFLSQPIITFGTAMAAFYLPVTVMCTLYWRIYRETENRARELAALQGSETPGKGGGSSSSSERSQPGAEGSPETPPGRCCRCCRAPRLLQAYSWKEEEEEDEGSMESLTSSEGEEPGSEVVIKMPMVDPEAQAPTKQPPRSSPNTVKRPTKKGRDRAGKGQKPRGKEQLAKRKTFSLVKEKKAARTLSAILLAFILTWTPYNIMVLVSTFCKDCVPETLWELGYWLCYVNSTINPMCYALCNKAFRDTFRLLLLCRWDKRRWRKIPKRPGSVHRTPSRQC

For assay [13], the target named is Beta-2 adrenergic receptor (Homo sapiens) (UniProt P07550). Put plainly: Adrenergic beta2 receptor (ADRB2) small molecule antagonists, cell-based qHTS assay (AID 1963592). For activity change, negative = inhibition: series mostly up to about 92 µM. Note: nearly all actives have a fitted effect of over 50% in size. Note: potency is the fitted concentration of half-maximal effect. In outline: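 Cells (CHO, stable ADRB2 overexpression) incubated 18-20hr at 37C; compounds added from DMSO; agonist mix (1nM isoproterenol, 100uM IBMX, 25uM Ro-20-1724) added; 0.5hr RT; d2-cAMP and anti-cAMP-cryptate added; 1hr RT; 665/615 nm read.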
Chain of Beta-2 adrenergic receptor (Homo sapiens) (P07550 whole entry, looked up): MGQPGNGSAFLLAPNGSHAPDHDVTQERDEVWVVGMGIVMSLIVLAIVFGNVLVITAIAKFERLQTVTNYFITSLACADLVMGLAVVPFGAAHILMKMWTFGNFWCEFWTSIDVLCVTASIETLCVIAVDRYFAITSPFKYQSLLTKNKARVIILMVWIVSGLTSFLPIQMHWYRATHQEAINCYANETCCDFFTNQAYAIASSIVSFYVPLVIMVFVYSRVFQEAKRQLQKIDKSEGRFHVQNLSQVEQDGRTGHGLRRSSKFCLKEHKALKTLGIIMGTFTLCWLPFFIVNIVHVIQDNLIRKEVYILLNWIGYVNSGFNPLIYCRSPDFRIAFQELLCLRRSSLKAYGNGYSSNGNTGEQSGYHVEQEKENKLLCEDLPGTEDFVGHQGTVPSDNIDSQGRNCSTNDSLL

For assay [14] the target is unchanged. Put plainly: Adrenergic beta2 receptor (ADRB2) small molecule agonists, cell-based qHTS assay (AID 1963593).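 Note: CHO cells stably overexpressing human ADRB2.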 In outline: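 CHO cells stably over-expressing ADRB2 were plated overnight at 37C, then dosed with compounds plus a stimulation mix containing 100uM IBMX and 25uM Ro-20-1724 for 0.5hr at room temperature. cAMP was measured by HTRF competition, 1hr.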

In assay [15] the target is D(2) dopamine receptor (Homo sapiens) (UniProt P14416). The experiment in a line: Dopamine D2 receptor (DRD2) small molecule agonists, cell-based qHTS assay (AID 1963594). Note: nearly all actives have a fitted effect of over 35% in size. Note: potency is the fitted concentration of half-maximal effect. In outline:
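HEK293 cells stably expressing DRD2 were cultured 24 h at 37 C, then given Ro20-1724 (0.1 mM final) and compounds for 10 min at room temperature. NKH477 (200nM) was then added for 30 min. cAMP was read by HTRF.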

Assay [16] has the same target. Put plainly: Dopamine D2 receptor (DRD2) small molecule antagonists, cell-based qHTS assay (AID 1963595; active = well fitted inhibition curve with a large enough effect in the signal ratio in the repeat runs, with a control signal flat; the % refers to the signal ratio). In a few lines:
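In this cell-based antagonist screen, compounds act for 10 min at room temperature before a 30 min challenge with 12 nM quinpirole and 200 nM NKH477. cAMP is quantified by HTRF competition in DRD2-HEK293 cells containing 0.1 mM Ro20-1724.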

The nature of assay [17]: p53 small molecule agonists, cell-based qHTS assay with rat liver microsomes (AID 1963578). In a few lines: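 Metabolic activation is supplied by rat liver microsomes with NADPH (each 0.5 mg/mL final). p53RE-bla cells incubate with compound 16 h at 37 C; reporter activity is measured by LiveBLAzer fluorescence.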
The target of assay [18] is Muscarinic acetylcholine receptor M1 (Homo sapiens) (UniProt P11229). The experiment in a line: Cholinergic receptor muscarinic 1 (CHRM1) small molecule antagonists, cell-based qHTS assay (AID 1963588). Note: nearly all actives have a fitted effect of over 40% in size. In outline: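 CHRM1-CHO calcium-flux assay, antagonist mode. Cells were seeded 18 h, dye-loaded 1 h at 37 C and given compound for 5 min at RT, then acetylcholine was added at 50nM. FDSS fluorescence was read 3 min; 15 concentrations, three runs.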

Assay [19] is described as follows: cAMP Responsive Elements (CRE) small molecule agonists, cell-based qHTS assay (AID 1963590). In outline:
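CRE-bla HEK 293T cells in DMEM with 10% dialyzed FBS, NEAA, pyruvate and 25 mM HEPES were plated 18 h at 37 C/5% CO2, then exposed to compounds in DMSO for 3 h before LiveBLAzer B/G FRET substrate addition.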

Assay [20] in a line: cAMP Responsive Elements (CRE) small molecule antagonists, cell-based qHTS assay (AID 1963591; active = well fitted inhibition curve with a large enough effect in the signal ratio in the repeat runs, not every such curve was filed as active; the % refers to the signal ratio; note: potency is the fitted concentration of half-maximal effect). In a few lines:
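CRE-bla HEK293T cells were plated 18 h at 37 °C/5% CO2, pinned with compound in DMSO, then stimulated with NKH477 at 0.25 uM final for 3 h. LiveBLAzer B/G FRET substrate was added and plates incubated 2 h at room temperature.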
% is set by controls: 0 for no effect and ±100 for the full control effect.

Chain of KiSS-1 receptor (Homo sapiens) (Q969F8 whole entry, looked up): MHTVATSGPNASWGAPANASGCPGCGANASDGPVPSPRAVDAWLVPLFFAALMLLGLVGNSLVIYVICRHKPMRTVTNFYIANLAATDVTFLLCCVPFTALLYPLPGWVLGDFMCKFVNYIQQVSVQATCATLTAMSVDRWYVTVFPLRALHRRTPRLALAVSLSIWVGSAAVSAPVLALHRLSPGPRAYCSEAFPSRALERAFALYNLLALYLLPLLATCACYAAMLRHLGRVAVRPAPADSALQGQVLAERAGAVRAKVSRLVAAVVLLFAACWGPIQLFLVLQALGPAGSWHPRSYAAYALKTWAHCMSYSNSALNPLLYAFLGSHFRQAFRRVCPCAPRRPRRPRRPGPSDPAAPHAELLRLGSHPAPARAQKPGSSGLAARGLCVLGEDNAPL
Chain of D(2) dopamine receptor (Homo sapiens) (P14416 whole entry, looked up): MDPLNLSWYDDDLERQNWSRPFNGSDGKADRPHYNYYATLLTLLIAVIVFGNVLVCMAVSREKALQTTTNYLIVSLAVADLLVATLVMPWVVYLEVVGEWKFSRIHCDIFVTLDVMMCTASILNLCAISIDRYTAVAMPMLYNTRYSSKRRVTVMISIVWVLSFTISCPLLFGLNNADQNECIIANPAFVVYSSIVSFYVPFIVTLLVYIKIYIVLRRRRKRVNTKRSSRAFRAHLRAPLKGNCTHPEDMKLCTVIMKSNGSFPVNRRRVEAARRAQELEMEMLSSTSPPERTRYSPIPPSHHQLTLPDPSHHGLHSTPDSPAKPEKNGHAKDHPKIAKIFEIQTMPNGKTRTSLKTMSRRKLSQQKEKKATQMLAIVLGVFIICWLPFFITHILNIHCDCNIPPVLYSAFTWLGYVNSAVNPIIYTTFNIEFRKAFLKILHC

Consider `O=C1c2ccccc2C(=O)c2c(Cl)cccc21`, for which the Potency result in assay [1], in [2], in assay [3], in assay [4], in assay [5] and in assay [6] was “inactive” throughout. For the same compound, the Potency entry in [8], in assay [9], in assay [10], in assay [11], in [12] and in assay [13] was “inactive” throughout. Further, the Potency result in assay [14], in assay [15] and in [16] was “inactive” in each case. Further, the Potency in [7] was 0.965 µM (active).
As to `CC(C)(c1ccc(Oc2ccc(N)cc2)cc1)c1ccc(Oc2ccc(N)cc2)cc1`, in assay [1], the Potency was 38.6 µM (active). Also, the Potency entry in [2], in assay [3], in assay [4], in assay [17], in [6] and in assay [7] was “inactive” each time. The Potency entry in assay [8], in assay [9], in assay [10], in assay [11], in assay [18] and in assay [12] was “inactive” throughout. Further, the Potency result in assay [19], in assay [20], in [13], in assay [15] and in assay [16] was “inactive” each time.
On to `CCOC(=O)/C=C/c1ccccc1`, for which the Potency result in [1], in [2], in [3], in assay [4], in [17] and in assay [6] was “inactive” throughout. Besides, the Potency result in assay [7], in [8], in assay [9], in assay [10], in assay [11] and in assay [18] was “inactive” throughout. Moreover, the Potency result in [12], in assay [19], in [13], in assay [14], in assay [15] and in assay [16] was “inactive” throughout.
`CC1=C(C/C=C(\C)CCC[C@H](C)CCC[C@H](C)CCCC(C)C)C(=O)c2ccccc2C1=O`: the Potency result in [1], in assay [2], in assay [3], in [4], in assay [6] and in [7] was “inactive” throughout. The Potency result in assay [8], in assay [10], in [11], in assay [18], in assay [12] and in [19] was “inactive” throughout. For the same compound, the Potency entry in assay [20], in assay [13], in assay [15] and in [16] was “inactive” each time.
Regarding `CCN1/C(=C/C=C/c2sc3ccccc3[n+]2CC)Sc2ccccc21`, the Potency was 3.26 µM (active) in assay [1], 11.6 µM (active) in [20], 5.8 µM (active) in assay [13] and 14.6 µM (active) in assay [15]. Moreover, the activity change in assay [2] was -1.77% [at 11.8 µM, hits give high values]. In addition, the activation in assay [3] was -1.63% [at 15.8 µM]; in assay [4] it was -0.0412% [at 11.8 µM]; in assay [17], 2.93% [at 13.6 µM]; in [12] it was -0.119% [at 15.8 µM]. Further, the activity change, negative = cytotoxicity in assay [6] was 8.44% [at 13.5 µM]; in [7], 1.97% [at 13.5 µM]; in [8], 1.06% [at 13.5 µM]. Moreover, the activity, negative = inhibition in assay [10] was -18.6% [at 12.7 µM]; in assay [18] it was -35.2% [at 12.6 µM]. In assay [16], the activity change, negative = inhibition was -0.0645% [at 18.9 µM].
Turning to `C[C@](N)(Cc1ccc(O)cc1)C(=O)O`, the activity change, negative = cytotoxicity in [1] is 5.45% [at 8.39 µM]; in assay [6], 8.09% [at 5.99 µM]; in [8], -19.4% [at 5.99 µM]. In assay [2], the activity change was -1.06% [at 5.22 µM, hits give high values]. Also, the activation in assay [3] was -0.73% [at 6.97 µM]; in assay [4] it was 0.0455% [at 5.23 µM]; in [17] it was -3.92% [at 5.99 µM]; in assay [19] it was -0.0581% [at 8.39 µM]; in [14], 23.8% [at 8.39 µM]; in assay [15] it was -6.61% [at 8.39 µM]. Besides, the activity change, negative = inhibition was 2.35% [at 8.39 µM] in assay [20], 3.74% [at 8.39 µM] in assay [13] and -5.15% [at 8.38 µM] in assay [16].
Consider `CCCCCCCCC(=O)OCC(C)OC(=O)CCCCCCCC` (stereo not drawn), for which the Potency result in assay [1], in assay [2], in [3], in assay [4], in assay [6] and in assay [7] was “inactive” in each case. Besides, the Potency result in [8], in assay [10], in assay [11], in assay [18], in [12] and in assay [19] was “inactive” each time. Further, the Potency entry in assay [13], in [15] and in assay [16] was “inactive” in each case.
Turning to `CC(=O)N(CC(O)CO)c1c(I)c(C(=O)NCCO)c(I)c(C(=O)NCC(O)CO)c1I` (stereo not drawn), the Potency result in [1], in assay [2], in [3], in assay [4], in assay [6] and in [7] was “inactive” throughout. The Potency result in assay [8], in assay [10], in assay [11], in assay [18], in assay [12] and in assay [19] was “inactive” in each case. The Potency entry in [20], in [13], in [14], in [15] and in assay [16] was “inactive” each time.
